Laboratory results reported in the supplement of paper PMC9262897, “Low-cost anti-mycobacterial drug discovery using engineered E. coli” (Nature Communications, 2022).
Counter-ions that a name gives are not always drawn. ± gives the standard deviation of the averaged measurements.

Key:
Assay in all cases: growth (OD600 after 10 h); higher = more growth (less inhibition)
[1] = test system: E. coli TESEC Alr+ wild-type control; settings: compound 0.1 mM; raw OD600 reference: median of DMSO wells 0.241, cell-free background 0.041
Procedure: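 TESEC Mtb Alr E. coli, or the Alr+ wild-type control, in 384-well plates with Prestwick library compounds at 0.1 mM and 1% DMSO, across arabinose induction levels of 1E3 to 1E7 nM. Growth is read as OD600 after 10 h at 37 °C in triplicate biological replicates.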

[2] = test system: E. coli TESEC Mtb Asd; settings: compound 0.1 mM
Procedure: (§1)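 TESEC E. coli strains in which the native enzyme is deleted and replaced by arabinose-inducible Mtb Asd, DapB, CysH or TrpD, each grown in its selective medium. Strains were screened against the Prestwick library at 0.1 mM and 1% DMSO in 384-well format at low and high arabinose induction. Growth is read as OD600 after 10 h in triplicate.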

[3] = test system: E. coli TESEC Alr+ wild-type control; settings: compound 0.1 mM; raw OD600 reference: median of DMSO wells 0.49, cell-free background 0.052
Procedure: (§2)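 TESEC Mtb Alr E. coli (ΔaraC ΔtolC ΔentC Δalr ΔdadX, arabinose-inducible Mtb Alr) or the Alr+ wild-type control strain, grown in defined M9-fructose medium without D-alanine in 96-well plates with Prestwick library compounds at 0.1 mM and 1% DMSO. Low Alr induction is 0.1 µM arabinose and high induction is 10 mM arabinose.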

[4] = test system: E. coli TESEC Mtb Alr; settings: compound 0.1 mM
Procedure: as §2

[5] = test system: E. coli TESEC Mtb DapB; settings: compound 0.1 mM
Procedure: as §1

[6] = arabinose induction (level): High, raw OD600 reference: median of DMSO wells 0.331, cell-free background 0.041
[7] = arabinose induction (level): Low, raw OD600 reference: median of DMSO wells 0.417, cell-free background 0.041
[8] = arabinose 100 nM, raw OD600 reference: median of DMSO wells 0.413, cell-free background 0.052
[9] = arabinose 10000000 nM, raw OD600 reference: median of DMSO wells […], cell-free background 0.052
[10] = arabinose induction (level): High, raw OD600 reference: median of DMSO wells […], cell-free background 0.041
[11] = arabinose induction (level): Low, raw OD600 reference: median of DMSO wells 0.227, cell-free background 0.041

SMILES	growth [1]	growth [2, 6]	growth [2, 7]	growth [3]	growth [4, 8]	growth [4, 9]	growth [5, 10]	growth [5, 11]
CCCCC(O)c1ccccc1 (configuration not stated) [Fenipentol]	0.242 ± 0.0077	0.346 ± 0.079	0.357 ± 0.036	0.542 ± 0.07	0.403 ± 0.0094	0.337 ± 0.017		
COc1c2occc2c(OC)c2c(=O)cc(C)oc12 [Khellin]	0.206 ± 0.0044	0.317 ± 0.081	0.35 ± 0.016		0.3963 ± 0.0035	0.306 ± 0.032		
Cc1cnc(C(=O)NCCc2ccc(S(=O)(=O)NC(=O)NC3CCCCC3)cc2)cn1 [Glipizide]	0.252 ± 0.0045	0.341 ± 0.084	0.406 ± 0.029	0.506 ± 0.049	0.419 ± 0.0083	0.222 ± 0.025	0.199 ± 0.032	0.256 ± 0.042
Fc1ccc(C(c2ccc(F)cc2)N2CCN(C/C=C/c3ccccc3)CC2)cc1 [Flunarizine dihydrochloride]	0.0778 ± 0.012	0.0843 ± 0.013	0.056 ± 0.0016	0.234 ± 0.0076	0.318 ± 0.037	0.128 ± 0.014		
OCCN1C[C@H](O)[C@@H](O)[C@H](O)[C@H]1CO [Miglitol]	0.243 ± 0.0029	0.358 ± 0.084	0.42 ± 0.084	0.583 ± 0.098	0.406 ± 0.011	0.324 ± 0.051		
CC(C)(C)CC(C)(C)c1ccc(OCCOCC[N+](C)(C)Cc2ccccc2)cc1 [Benzethonium chloride]	0.0416 ± 0.00072	0.0499 ± 0.00098	0.0496 ± 0.0017		0.0552 ± 0.0016	0.0504 ± 0.00059	0.0485 ± 0.0028	0.0496 ± 0.0014
COc1cc(N)c(Cl)cc1C(=O)NC1CCN(Cc2ccccc2)CC1 [Clebopride maleate]	0.19 ± 0.002	0.163 ± 0.016	0.277 ± 0.036	0.474 ± 0.027	0.397 ± 0.0065	0.314 ± 0.016		
COC(=O)[C@H](c1ccccc1Cl)N1CCc2sccc2C1 [Clopidogrel]	0.0938 ± 0.0032	0.158 ± 0.014	0.128 ± 0.0029	0.3176 ± 0.0024	0.38 ± 0.016	0.0754 ± 0.014		
COC(=O)N/N=C/c1c[n+]([O-])c2ccccc2[n+]1[O-] [Carbadox]	0.197 ± 0.014	0.163 ± 0.015	0.192 ± 0.054		0.157 ± 0.013	0.082 ± 0.0067	0.163 ± 0.017	0.168 ± 0.0094
COc1ccc(CC(C)NCC(O)c2ccc(O)c(NC=O)c2)cc1 (configuration not stated) [Formoterol fumarate]	0.235 ± 0.0095	0.251 ± 0.018	0.395 ± 0.057	0.501 ± 0.04	0.41363 ± 5.8e-05	0.306 ± 0.019		
C=CC[N@@+]12CC[C@@]34c5ccccc5N5/C=C6/[C@H]7C[C@H]8[C@@]9(CC[N@@+]8(CC=C)C/C7=C/CO)c7ccccc7N(/C=C(/[C@@H](C[C@@H]31)/C(=C\CO)C2)[C@H]54)[C@@H]69 [Alcuronium chloride]	0.214 ± 0.0094	0.159 ± 0.0074	0.184 ± 0.044		0.41 ± 0.013	0.351 ± 0.0099		
Cn1c(NCCN(CCO)CCCc2ccc([N+](=O)[O-])cc2)cc(=O)n(C)c1=O [Nifekalant]	0.241 ± 0.011	0.179 ± 0.017	0.428 ± 0.057	0.534 ± 0.067	0.4 ± 0.015	0.298 ± 0.02		
CC1(C)S[C@@H]2[C@H](NC(=O)Cc3ccccc3)C(=O)N2[C@H]1C(=O)O [Benzylpenicillin sodium]	0.237 ± 0.005	0.331 ± 0.1	0.385 ± 0.06		0.434 ± 0.0042	0.363 ± 0.0066	0.204 ± 0.013	0.229 ± 0.017
Nc1c2c(nc3ccccc13)CCCC2 [Tacrine hydrochloride]	0.22 ± 0.0053	0.242 ± 0.052	0.316 ± 0.076	0.513 ± 0.063	0.41 ± 0.01	0.37 ± 0.017	0.222 ± 0.024	0.228 ± 0.014
CN1CCc2c(c3ccccc3n2Cc2ccccc2)C1 [Mebhydroline 1,5-naphtalenedisulfonate]	0.175 ± 0.0028	0.179 ± 0.014	0.278 ± 0.055	0.4471 ± 0.0035	0.404 ± 0.0065	0.261 ± 0.034		
CC(C)NNC(=O)c1ccncc1 [Iproniazide phosphate]	0.253 ± 0.0043	0.359 ± 0.057	0.43 ± 0.014		0.417 ± 0.007	0.374 ± 0.011	0.199 ± 0.02	0.223 ± 0.034
CC(=O)OCC(=O)[C@@]1(O)CC[C@H]2[C@@H]3CCC4=CC(=O)CC[C@]4(C)[C@H]3[C@@H](O)C[C@@]21C [Cortisol acetate]	0.234 ± 0.0044	0.366 ± 0.052	0.506 ± 0.028		0.399 ± 0.014	0.289 ± 0.011	0.213 ± 0.0036	0.206 ± 0.011
O=C1NCC2(CCN(CCc3ccccc3)CC2)O1 [Fenspiride hydrochloride]	0.248 ± 0.0052	0.366 ± 0.098	0.45 ± 0.025		0.415 ± 0.0097	0.336 ± 0.0092	0.199 ± 0.011	0.253 ± 0.048
Nc1ccn([C@@H]2O[C@H](CO)[C@@H](O)C2(F)F)c(=O)n1 [Gemcitabine]	0.1523 ± 0.0014	0.137 ± 0.0051	0.133 ± 0.0042	0.51 ± 0.05	0.321 ± 0.018	0.217 ± 0.0091		
